From PubChem BioAssay AID1159580 (chemical genetic matrix, 2015)
Out of some 5,500 compounds screened, about 2,000 (36%) were called active. Another 18% or so got no clear call; they are omitted. Rule as the data show it: active = normalized growth mostly below about 0.91 (no sharp cut-off); inconclusive = no clear call, values can overlap the other calls; inactive = mostly above about 0.92. Some of the results follow.

Assay: chemical genetic growth profiling, strain panel (AID 1159580);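 also: tested at 20 µM; growth read once vehicle control cultures reached saturation at 30 °C; 1 = growth at the plate median or of vehicle wells; lower values mean less growth of the strain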
Conditions: S. cerevisiae deletion strains, growth OD

Measured: normalized growth

Cc1cn[nH]c1
inactive: locus YAL021C, strain ccr4, hits give low values 1.05 | locus YAL026C, strain drs2, hits give low values 1.02 | locus YAL030W, strain snc1, hits give low values 1.03 | locus YAL040C, strain CLN3, hits give low values 0.992 | locus YBL061C, strain skt5, hits give low values 1.02 | locus YBR009C, strain hhf1, hits give low values 1.02 | locus YBR023C, strain chs3, hits give low values 1.03 | locus YBR171W, strain sec66, hits give low values 1.04 | locus YBR231C, strain swc5, hits give low values 1.04 | locus YBR279W, strain paf1, hits give low values 1.02 | locus YCL011C, strain gbp2, hits give low values 1.02 | locus YCL016C, strain dcc1, hits give low values 1.02 | locus YCL061C, strain MRC1 (second series), hits give low values 0.99 | locus YCL069W, strain vba3, hits give low values 1.03 | locus YCR088W, strain abp1, hits give low values 1.01 | locus YDL005C, strain med2, hits give low values 1.03 | locus YDL040C, strain nat1, hits give low values 1.01 | locus YDR001C, strain nth1, hits give low values 1.01 | locus YDR069C, strain doa4, hits give low values 1.06 | locus YDR137W, strain rgp1, hits give low values 1.01 | locus YDR150W, strain NUM1, hits give low values 0.986 | locus YDR159W, strain sac3, hits give low values 0.99 | locus YDR297W, strain sur2, hits give low values 1.02 | locus YDR334W, strain swr1, hits give low values 1.03 | locus YDR335W, strain msn5, hits give low values 1.02 | locus YDR363W, strain ESC2, hits give low values 1.02 | locus YDR392W, strain spt3, hits give low values 1.1 | locus YEL003W, strain gim4, hits give low values 1.02 | locus YEL037C, strain rad23, hits give low values 1.01 | locus YEL061C, strain CIN8 (second series), hits give low values 1.01 | locus YER002W, strain NOP16, hits give low values 1.01 | locus YER015W, strain faa2, hits give low values 1.02 | locus YER016W, strain bim1, hits give low values 1.01 | locus YER111C, strain swi4, hits give low values 1.02 | locus YER155C, strain BEM2 (second series), hits give low values 1.13 | locus YFR010W, strain ubp6, hits give low values 1.05 | locus YGL167C, strain pmr1, hits give low values 1.02 | locus YGL173C, strain kem1, hits give low values 1.01 | locus YGL227W, strain vid30, hits give low values 1.01 | locus YGL240W, strain doc1, hits give low values 1.05 | locus YGL253W, strain hxk2, hits give low values 1.01 | locus YGR078C, strain PAC10, hits give low values 0.984 | locus YHR013C, strain ard1, hits give low values 1.1 | locus YHR027C, strain rpn1, hits give low values 1.03 | locus YHR030C, strain SLT2, hits give low values 0.971 | locus YHR079C, strain IRE1, hits give low values 0.962 | locus YHR142W, strain chs7, hits give low values 1.06 | locus YJL092W, strain hpr5, hits give low values 1.02 | locus YJL095W, strain BCK1 (second series), hits give low values 1.02 | locus YJL095W, strain BCK1, hits give low values 1.03 | locus YJL115W, strain asf1, hits give low values 1.01 | locus YJL129C, strain trk1, hits give low values 1.06 | locus YJL154C, strain vps35, hits give low values 1.02 | locus YJL164C, strain tpk1, hits give low values 1.03 | locus YJL166W, strain qcr8, hits give low values 1.03 | locus YJR066W, strain TOR1, hits give low values 0.924 | locus YJR075W, strain HOC1, hits give low values 1.02 | locus YKL160W, strain elf1, hits give low values 1.01 | locus YKR026C, strain gcn3, hits give low values 1.01 | locus YKR091W, strain srl3, hits give low values 1.02 | locus YLL001W, strain dnm1, hits give low values 1.02 | locus YLL026W, hits give low values 1.02 | locus YLL041C, strain sdh2, hits give low values 1.02 | locus YLR027C, strain aat2, hits give low values 1.01 | locus YLR113W, strain HOG1, hits give low values 1.02 | locus YLR221C, strain rsa3, hits give low values 1.02 | locus YLR258W, strain gsy2, hits give low values 1.03 | locus YLR262C, strain YPT6 (second series), hits give low values 1.02 | locus YLR320W, strain mms22, hits give low values 1.08 | locus YLR342W, strain FKS1, hits give low values 1.03 | locus YLR357W, strain rsc2, hits give low values 1.09 | locus YLR370C, strain arc18, hits give low values 1.03 | locus YLR384C, strain iki3, hits give low values 1.01 | locus YML120C, strain ndi1, hits give low values 1.01 | locus YMR058W, strain fet3, hits give low values 1.03 | locus YMR125W, strain sto1, hits give low values 1.03 | locus YMR129W, hits give low values 1.01 | locus YMR205C, strain PFK2, hits give low values 1.08 | locus YMR231W, strain pep5, hits give low values 1.02 | locus YMR307W, strain GAS1, hits give low values 1 | locus YNL071W, strain lat1, hits give low values 1.06 | locus YNL153C, strain GIM3, hits give low values 1.02 | locus YNL175C, strain NOP13, hits give low values 0.994 | locus YNL183C, strain NPR1, hits give low values 0.934 | locus YNL197C, strain WHI3, hits give low values 0.996 | locus YNL209W, strain ssb2, hits give low values 1.02 | locus YNL224C, strain SQS1, hits give low values 1.02 | locus YNL248C, strain rpa49, hits give low values 1.02 | locus YNL322C, strain KRE1 (second series), hits give low values 1.02 | locus YNL322C, strain KRE1, hits give low values 0.974 | locus YNR049C, strain mso1, hits give low values 1.01 | locus YOR001W, strain rrp6, hits give low values 1.03 | locus YOR070C, strain gyp1, hits give low values 1.02 | locus YOR080W, strain dia2, hits give low values 1.04 | locus YOR083W, strain WHI5 (second series), hits give low values 1.01 | locus YOR083W, strain WHI5, hits give low values 1.02 | locus YOR106W, strain vam3, hits give low values 1.03 | locus YOR231W, strain MKK1, hits give low values 0.985 | locus YOR265W, strain rbl2, hits give low values 1.02 | locus YOR270C, strain vph1, hits give low values 1.08 | locus YOR290C, strain snf2, hits give low values 1.03 | locus YPL051W, strain arl3, hits give low values 1.02 | locus YPL055C, strain LGE1, hits give low values 1.02 | locus YPL078C, strain atp4, hits give low values 1.04 | locus YPL106C, strain sse1, hits give low values 1.1 | locus YPL240C, strain hsp82, hits give low values 1.01 | locus YPL241C, strain CIN2, hits give low values 0.981 | locus YPL256C, strain CLN2, hits give low values 0.938
active: locus YDR195W, strain ref2 1.16 [resistant]
